Measurements as given in the supplement of paper PMC10849652.
Targets with a hit are over-represented here; the source holds about 7,900 in all. About 0.6% of all pairs of compound and target were hits. Unmarked numbers belong to inactive results.

Legend:
Assay in all cases: log2 fold change, soluble protein after heating vs DMSO (PISA); higher = thermal stabilisation; K562 cells, 10 uM, 30 min; active = over 0.2 and 3.5 SD of the protein, either way, in both replicates (recomputed)
[1] = compound: CS(=O)(=O)c1ccc(-c2cnc(N)c(C(=O)Nc3ccccc3)n2)cc1
In short: (§1)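 Values are thermal stability changes relative to control samples and are taken from duplicates. They are stated as log2 fold changes. Before quantification by TMTpro 16plex LC-MS/MS with equalised channel sums, K562 cells at 2×10^6 cells/mL were treated with 10 μM compound for 30 min, heated in aliquots for 3 min across 48°C-58°C, pooled, extracted in PBS with 0.5% NP-40 at 4°C, and centrifuged at 21,000xg for 90 min to give the soluble supernatant.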

[2] = compound: C[C@@H](Oc1cc(-c2cnn(C3CCNCC3)c2)cnc1N)c1c(Cl)ccc(F)c1Cl [crizotinib]
In short: as §1

[3] = compound: C[C@@H]1COCCN1C2=NC(=NC(=C2)C3(CC3)S(=O)(=O)C)C4=C5C=CNC5=CC=C4
In short: as §1

[4] = compound: C[C@H](C1=CC=C(C=C1)C(=O)NC2=C3C=CNC3=NC=C2)N
In short: as §1

[5] = compound: C[C@H](Nc1ncnc2nc[nH]c12)c1cc2cccc(Cl)c2c(=O)n1-c1ccccc1 [duvelisib]
In short: as §1

[6] = compound: Cc1cc(Nc2cc(CN3CCOCC3)c3nc(C)c(Cc4ccc(Cl)cc4F)n3n2)n[nH]1 [gandotinib]
In short: as §1

[7] = compound: Cc1cc(Nc2cc(N3CCN(C)CC3)nc(Sc3ccc(NC(=O)C4CC4)cc3)n2)n[nH]1 [tozasertib]
In short: as §1

[8] = compound: Cc1cc(SCc2sc(-c3ccc(C(F)(F)F)cc3)nc2C)ccc1OCC(=O)O
In short: as §1

[9] = compound: Cc1ccc(-n2nc(C(C)(C)C)cc2NC(=O)Nc2ccc(OCCN3CCOCC3)c3ccccc23)cc1 [doramapimod]
In short: as §1

[10] = compound: Cc1ccc(C(=O)N(CCCN)[C@@H](c2nc3cc(Cl)ccc3c(=O)n2Cc2ccccc2)C(C)C)cc1 [ispinesib]
In short: as §1

[11] = compound: Cc1ccc(NC(=O)c2ccc(CN3CC[C@H](N(C)C)C3)c(C(F)(F)F)c2)cc1Nc1nccc(-c2cncnc2)n1 [bafetinib]
In short: as §1

[12] = compound: Cc1cccc(CC(=O)N2CCc3c2ccc(-c2cn(C)c4ncnc(N)c24)c3F)n1
In short: as §1

[13] = compound: Cc1cn(-c2cc(NC(=O)c3ccc(C)c(Nc4nccc(-c5cccnc5)n4)c3)cc(C(F)(F)F)c2)cn1 [nilotinib]
In short: as §1

[14] = compound: Cc1nc(Nc2n[nH]c3c2CN(C(=O)N[C@H](CN(C)C)c2ccccc2)C3(C)C)c2sccc2n1
In short: as §1

[15] = compound: Cc1nc(Nc2ncc(C(=O)Nc3c(C)cccc3Cl)s2)cc(N2CCN(CCO)CC2)n1 [dasatinib]
In short: as §1

[16] = compound: Cc1ncc(-c2ccnc(Nc3ccc(S(C)(=O)=O)cc3)n2)n1C(C)C
In short: as §1

[17] = compound: Cn1cc(-c2ccc3c(c2)CCN3C(=O)Cc2cccc(C(F)(F)F)c2)c2c(N)ncnc21
In short: as §1

[18] = compound: Cn1cc(-c2ccc3nnc(C(F)(F)c4ccc5ncccc5c4)n3n2)cn1
In short: as §1

[19] = compound: Cn1cncc1[C@@](N)(c1ccc(Cl)cc1)c1ccc2c(c1)c(-c1cccc(Cl)c1)cc(=O)n2C [tipifarnib]
In short: as §1

[20] = compound: FC(F)(F)c1ccc(/C=C/c2nc(COc3ccc(CCCCn4ccnn4)cc3)co2)cc1 [mubritinib]
In short: as §1

Sequence of UniProt Q13428 (Q13428 whole entry, looked up): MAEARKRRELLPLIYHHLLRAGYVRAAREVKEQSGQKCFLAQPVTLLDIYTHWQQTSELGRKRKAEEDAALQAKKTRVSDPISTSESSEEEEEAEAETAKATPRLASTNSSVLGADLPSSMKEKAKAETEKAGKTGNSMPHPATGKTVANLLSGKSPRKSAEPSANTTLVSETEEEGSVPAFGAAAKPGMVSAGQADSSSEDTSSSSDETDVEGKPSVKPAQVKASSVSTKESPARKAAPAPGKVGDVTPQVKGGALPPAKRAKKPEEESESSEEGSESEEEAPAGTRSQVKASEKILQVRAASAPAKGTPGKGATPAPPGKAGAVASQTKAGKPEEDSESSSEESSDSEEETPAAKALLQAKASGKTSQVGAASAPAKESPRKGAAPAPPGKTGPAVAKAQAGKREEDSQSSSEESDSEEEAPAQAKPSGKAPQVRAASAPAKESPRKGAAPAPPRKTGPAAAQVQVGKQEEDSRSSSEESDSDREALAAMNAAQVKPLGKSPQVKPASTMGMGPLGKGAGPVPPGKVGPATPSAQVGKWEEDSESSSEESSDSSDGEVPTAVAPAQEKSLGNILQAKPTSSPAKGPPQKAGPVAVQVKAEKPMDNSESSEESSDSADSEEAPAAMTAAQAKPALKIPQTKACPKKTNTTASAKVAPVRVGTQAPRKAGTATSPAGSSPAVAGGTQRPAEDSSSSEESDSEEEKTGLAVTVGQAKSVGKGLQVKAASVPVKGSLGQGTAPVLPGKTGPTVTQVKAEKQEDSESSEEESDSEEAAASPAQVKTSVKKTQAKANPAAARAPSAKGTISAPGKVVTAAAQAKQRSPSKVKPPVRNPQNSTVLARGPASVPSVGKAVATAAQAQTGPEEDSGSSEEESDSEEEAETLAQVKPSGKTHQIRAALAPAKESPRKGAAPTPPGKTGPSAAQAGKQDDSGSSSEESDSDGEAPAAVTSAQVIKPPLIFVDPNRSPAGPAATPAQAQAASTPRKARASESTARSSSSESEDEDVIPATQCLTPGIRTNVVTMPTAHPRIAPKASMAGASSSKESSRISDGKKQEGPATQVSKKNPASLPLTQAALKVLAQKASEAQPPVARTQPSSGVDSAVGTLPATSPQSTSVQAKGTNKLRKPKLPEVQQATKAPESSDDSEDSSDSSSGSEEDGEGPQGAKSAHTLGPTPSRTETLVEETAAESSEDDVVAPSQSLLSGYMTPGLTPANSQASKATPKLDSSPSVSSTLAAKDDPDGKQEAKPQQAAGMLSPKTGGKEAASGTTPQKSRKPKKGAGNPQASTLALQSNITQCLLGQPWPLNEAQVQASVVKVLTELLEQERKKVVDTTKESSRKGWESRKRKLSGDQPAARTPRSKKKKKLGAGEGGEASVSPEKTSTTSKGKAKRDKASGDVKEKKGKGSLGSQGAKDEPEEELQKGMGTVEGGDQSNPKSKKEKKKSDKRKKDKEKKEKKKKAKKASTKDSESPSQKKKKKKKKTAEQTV
Sequence of UniProt P51692 (P51692 whole entry, looked up): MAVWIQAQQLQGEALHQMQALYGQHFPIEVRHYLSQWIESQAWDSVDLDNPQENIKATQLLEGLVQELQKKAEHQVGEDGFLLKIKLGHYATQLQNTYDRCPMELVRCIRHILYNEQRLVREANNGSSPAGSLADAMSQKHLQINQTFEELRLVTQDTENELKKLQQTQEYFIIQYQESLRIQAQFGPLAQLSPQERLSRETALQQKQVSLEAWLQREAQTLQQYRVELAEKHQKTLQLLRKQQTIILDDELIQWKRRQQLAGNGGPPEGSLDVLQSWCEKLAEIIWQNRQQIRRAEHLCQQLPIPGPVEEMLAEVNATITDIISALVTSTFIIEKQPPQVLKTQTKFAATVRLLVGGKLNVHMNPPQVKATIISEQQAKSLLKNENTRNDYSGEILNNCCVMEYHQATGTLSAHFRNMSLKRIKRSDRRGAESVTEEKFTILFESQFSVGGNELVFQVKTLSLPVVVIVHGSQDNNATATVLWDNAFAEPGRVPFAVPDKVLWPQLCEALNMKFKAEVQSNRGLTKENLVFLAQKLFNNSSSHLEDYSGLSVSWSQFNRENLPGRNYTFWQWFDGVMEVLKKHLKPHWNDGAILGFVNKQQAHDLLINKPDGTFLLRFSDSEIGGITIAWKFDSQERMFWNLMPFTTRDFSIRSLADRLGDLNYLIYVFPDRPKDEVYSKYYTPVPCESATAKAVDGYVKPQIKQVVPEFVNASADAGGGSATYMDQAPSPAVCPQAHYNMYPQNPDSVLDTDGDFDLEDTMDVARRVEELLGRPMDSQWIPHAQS
Sequence of UniProt Q8IY18 (Q8IY18 whole entry, looked up): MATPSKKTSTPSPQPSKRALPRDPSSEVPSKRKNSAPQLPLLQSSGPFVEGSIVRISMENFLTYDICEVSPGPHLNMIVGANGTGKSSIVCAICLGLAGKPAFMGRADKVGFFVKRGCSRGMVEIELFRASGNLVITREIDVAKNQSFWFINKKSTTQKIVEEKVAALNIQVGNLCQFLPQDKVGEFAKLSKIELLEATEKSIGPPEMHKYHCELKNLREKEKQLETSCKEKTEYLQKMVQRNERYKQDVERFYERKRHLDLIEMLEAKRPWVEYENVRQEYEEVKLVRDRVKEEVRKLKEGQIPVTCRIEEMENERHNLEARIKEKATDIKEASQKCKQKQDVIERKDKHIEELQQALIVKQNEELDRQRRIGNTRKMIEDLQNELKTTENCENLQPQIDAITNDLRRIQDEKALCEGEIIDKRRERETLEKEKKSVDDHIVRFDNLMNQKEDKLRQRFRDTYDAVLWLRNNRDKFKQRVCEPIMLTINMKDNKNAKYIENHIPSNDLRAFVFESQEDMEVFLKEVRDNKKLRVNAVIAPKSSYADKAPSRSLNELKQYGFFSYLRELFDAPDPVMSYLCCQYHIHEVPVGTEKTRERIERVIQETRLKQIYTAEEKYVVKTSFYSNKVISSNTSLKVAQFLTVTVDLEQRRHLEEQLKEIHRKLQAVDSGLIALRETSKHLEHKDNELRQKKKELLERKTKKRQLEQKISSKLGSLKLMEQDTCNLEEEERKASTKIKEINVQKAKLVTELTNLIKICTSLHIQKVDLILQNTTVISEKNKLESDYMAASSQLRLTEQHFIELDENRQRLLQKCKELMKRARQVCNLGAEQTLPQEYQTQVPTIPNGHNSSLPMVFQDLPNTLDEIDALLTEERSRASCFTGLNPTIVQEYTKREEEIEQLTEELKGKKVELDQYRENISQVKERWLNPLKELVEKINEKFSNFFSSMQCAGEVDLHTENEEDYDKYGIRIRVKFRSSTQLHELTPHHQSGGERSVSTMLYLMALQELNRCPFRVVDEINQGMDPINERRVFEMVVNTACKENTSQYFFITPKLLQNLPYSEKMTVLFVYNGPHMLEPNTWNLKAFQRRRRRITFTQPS
Sequence of UniProt P08047 (P08047 whole entry, looked up): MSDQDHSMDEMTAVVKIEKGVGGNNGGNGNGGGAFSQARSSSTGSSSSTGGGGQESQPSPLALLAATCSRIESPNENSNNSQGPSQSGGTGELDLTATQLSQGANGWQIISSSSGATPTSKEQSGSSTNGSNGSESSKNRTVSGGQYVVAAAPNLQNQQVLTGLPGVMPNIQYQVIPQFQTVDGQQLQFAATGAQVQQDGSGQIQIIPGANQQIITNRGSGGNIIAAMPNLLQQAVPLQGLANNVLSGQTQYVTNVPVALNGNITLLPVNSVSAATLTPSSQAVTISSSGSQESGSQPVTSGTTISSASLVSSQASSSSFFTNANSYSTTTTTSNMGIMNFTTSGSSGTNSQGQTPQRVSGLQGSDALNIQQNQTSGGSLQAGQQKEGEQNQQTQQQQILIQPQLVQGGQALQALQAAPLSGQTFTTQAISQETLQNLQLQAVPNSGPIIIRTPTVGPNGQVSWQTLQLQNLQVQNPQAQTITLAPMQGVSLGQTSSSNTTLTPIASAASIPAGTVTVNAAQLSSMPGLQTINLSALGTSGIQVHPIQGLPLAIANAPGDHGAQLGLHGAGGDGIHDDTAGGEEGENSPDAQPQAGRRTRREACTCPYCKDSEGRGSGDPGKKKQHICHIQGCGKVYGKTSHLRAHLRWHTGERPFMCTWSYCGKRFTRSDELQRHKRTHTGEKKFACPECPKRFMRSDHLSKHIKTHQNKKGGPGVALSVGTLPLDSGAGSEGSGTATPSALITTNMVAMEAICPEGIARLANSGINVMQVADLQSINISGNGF
Sequence of UniProt Q6P1M0 (Q6P1M0 whole entry, looked up): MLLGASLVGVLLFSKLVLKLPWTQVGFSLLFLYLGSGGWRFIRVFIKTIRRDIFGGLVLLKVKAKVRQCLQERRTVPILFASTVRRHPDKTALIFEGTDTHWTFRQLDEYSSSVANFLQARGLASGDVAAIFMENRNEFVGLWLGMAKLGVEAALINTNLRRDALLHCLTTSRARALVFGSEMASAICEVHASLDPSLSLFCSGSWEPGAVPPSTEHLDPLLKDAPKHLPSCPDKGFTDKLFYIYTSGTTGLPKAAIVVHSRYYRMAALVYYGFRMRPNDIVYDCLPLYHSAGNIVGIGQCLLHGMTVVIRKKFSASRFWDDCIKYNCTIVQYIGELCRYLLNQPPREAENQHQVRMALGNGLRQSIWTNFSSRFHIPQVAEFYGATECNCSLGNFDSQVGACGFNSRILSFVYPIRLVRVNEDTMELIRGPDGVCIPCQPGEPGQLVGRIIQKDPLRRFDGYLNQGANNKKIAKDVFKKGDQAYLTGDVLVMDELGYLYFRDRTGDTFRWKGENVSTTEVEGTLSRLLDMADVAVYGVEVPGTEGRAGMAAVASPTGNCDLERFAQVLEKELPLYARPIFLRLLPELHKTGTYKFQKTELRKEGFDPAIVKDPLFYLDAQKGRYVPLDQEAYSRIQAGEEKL
Sequence of UniProt Q16594 (Q16594 whole entry, looked up): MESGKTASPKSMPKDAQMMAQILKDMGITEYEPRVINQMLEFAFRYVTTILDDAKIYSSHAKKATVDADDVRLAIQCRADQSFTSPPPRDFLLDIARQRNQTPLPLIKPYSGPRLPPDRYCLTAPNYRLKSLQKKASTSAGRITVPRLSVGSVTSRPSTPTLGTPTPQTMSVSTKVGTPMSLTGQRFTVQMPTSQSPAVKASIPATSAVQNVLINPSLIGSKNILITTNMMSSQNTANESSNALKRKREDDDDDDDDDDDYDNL

| Target | log2 fold change [1] | log2 fold change [2] | log2 fold change [3] | log2 fold change [4] | log2 fold change [5] | log2 fold change [6] | log2 fold change [7] | log2 fold change [8] | log2 fold change [9] | log2 fold change [10] | log2 fold change [11] | log2 fold change [12] | log2 fold change [13] | log2 fold change [14] | log2 fold change [15] | log2 fold change [16] | log2 fold change [17] | log2 fold change [18] | log2 fold change [19] | log2 fold change [20] |
| --- | --- | --- | --- | --- | --- | --- | --- | --- | --- | --- | --- | --- | --- | --- | --- | --- | --- | --- | --- | --- |
| SLC27A4 (UniProt Q6P1M0) | -0.008 | 0.069 | 0.059 | -0.015 | 0.082 | 0.122 | 0.001 | 0.123 | 0 | -0.103 | -0.026 | 0.022 | -0.098 | -0.101 | -0.113 | 0.011 | 0.003 | 0.009 | 0.124 | 0.598 (active) |
| TAF9 (UniProt Q16594) | -0.029 | 0.043 | 0.007 | 0.116 | 0.009 | -0.047 | -0.034 | -0.131 | -0.019 | -0.007 | -0.076 | -0.026 | 0.061 | -0.031 | 0.146 | -0.086 | -0.12 | -0.011 | 0.077 | -0.005 |
| SMC5 (UniProt Q8IY18) | 0.03 | 0.161 | 0.081 | 0.036 | 0.046 | 0.028 | 0.017 | 0.017 | 0.015 | 0.092 | 0.02 | -0.029 | 0 | -0.095 | 0.05 | 0.082 | 0.006 | -0.102 | 0.032 | -0.004 |
| STAT5B (UniProt P51692) | 0.119 | -0.353 | -0.037 | -0.014 | -0.164 | -0.209 | 0.129 | 0.097 | -0.09 | -0.082 | -0.056 | 0.109 | -0.218 | -0.432 | -0.443 (active) | 0.162 | 0.07 | 0.08 | -0.163 | 0.308 |
| SMARCA5 (UniProt O60264) | -0.004 | -0.073 | 0.273 | 0.161 | 0.025 | -0.045 | 0.154 | 0.127 | -0.052 | -0.012 | -0.052 | 0.001 | -0.019 | -0.152 | -0.052 | 0.002 | -0.088 | -0.112 | -0.022 | 0.184 |
| TCOF1 isoform 4 (UniProt Q13428) | -0.008 | -0.053 | 0.021 | -0.016 | -0.029 | 0.042 | 0.002 | -0.047 | 0.013 | -0.01 | -0.037 | -0.012 | -0.022 | 0.045 | 0.048 | -0.034 | -0.046 | -0.014 | 0.022 | 0.025 |
| TBC1D5 isoform 2 (UniProt Q92609) | 0 | -0.24 | -0.003 | 0.084 | -0.072 | -0.255 | 0.007 | 0.142 | -0.031 | -0.268 | -0.126 | 0.017 | -0.076 | -0.052 | -0.232 | 0.007 | -0.067 | -0.005 | -0.177 | -0.017 |
| SP1 (UniProt P08047) | 0.031 | -0.038 | -0.044 | 0.042 | 0.008 | 0.083 | 0.037 | 0.023 | 0.036 | -0.113 | -0.041 | -0.006 | 0.005 | -0.003 | -0.005 | -0.02 | -0.018 | 0.091 | 0.01 | -0.023 |
